From PubChem
Compounds with a hit are over-represented: about 7.9% of the library has one in this group of screens.
Lassa entry inh – Lassa virus entry inhibition. AID 540256. Lassa virus pseudotype entry inhibition, cell reporter. Potency, µM (doses to about 37.9 µM), for the others: top-dose activity change, negative = inhibition, hits mostly inhibitors. 1.2% of 300,000 active; calls by dose curve; tested in HEK293 cells; note: potency is the fitted concentration of half-maximal effect; nearly all actives have a fitted effect of over 50% in size
HCMV antiviral – inhibitors of human cytomegalovirus; HFF cells, HCMV-luciferase reporter, 72 h; active compounds read low; activity change, negative = inhibition, % at 57.5 µM; 4.5% of 410,000 active; AID 1259415; in the data active = activity change below about -60%; inconclusive = no clear call, values can overlap the other calls; inactive = above about -39%
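Two-dose cell screen: HFF monolayers treated with compounds and infected with luciferase-expressing HCMV at 1 PFU/cell, 72 h at 37C, then lysed for luciferase measurement.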
MARV entry inh – blocks Marburg virus binding to or entry into cells. Marburg virus pseudotyped entry inhibition, cell reporter. Potency, µM (top dose mostly 37.8 µM), for inactives: top-dose activity change, negative = inhibition, actives largely listed as inhibitors. 1.8% of 300,000 active; calls by dose curve; tested in HEK293 cells; note: potency is the fitted concentration of half-maximal effect
HCV inhibitor – HCV inhibition; Huh7.5.1 HCVcc-Cre infection, luciferase reporter, 44 h; 3.4% of 340,000 active; Potency, µM (top dose mostly 41.8 µM), without a hit: at the top dose activity change, negative = inhibition, actives largely listed as inhibitors; AID 651820; active = well fitted inhibition curve with a large enough effect; inconclusive = small, poorly fitted or top-dose-only effect, or another doubt; inactive = no such curve, though single readings can be large or run the other way; note: potency is the fitted concentration of half-maximal effect
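Cells (1,000/well) were plated 4 h before compound, then infected with HCVcc-Cre virus (~0.5 moi). After 44 h further culture, infection was read as luciferase luminescence following a 15 min substrate incubation at room temperature.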
FMDV antiviral – antivirals against foot and mouth disease virus; FMDV antiviral cell-based qHTS; 1.2% of 410,000 active; Potency, µM (series often up to 57.9 µM), for the others: at the highest dose activity change, negative = inhibition, most hits filed as inhibitors; calls by dose curve; tested in HEK293T cells; note: read-out not given here; potency is the fitted concentration of half-maximal effect; nearly all actives have a fitted effect of over 45% in size
An asterisk follows results filed as active; [ ] = dose if it differs, or a comment. % is set by controls: 0 for no effect and ±100 for the full control effect.

How did CCn1c2c(c3cc(Br)ccc31)CCC/C2=N\O do in these assays?
Lassa entry inh: -10%; HCMV antiviral: -107*; MARV entry inh: -8%; HCV inhibitor: inconclusive; FMDV antiviral: -26%

Results for Cc1ccc(CN2C[C@H](Sc3ccccn3)C[C@H]2C(=O)Nc2ccc3sc(C)nc3c2)c(C)c1 ?
FMDV antiviral: 6%

Results for COc1ccc(CCNC(=O)c2ccc(CS(=O)(=O)c3ccc(C)cc3)o2)cc1OC ?
Lassa entry inh: inconclusive; HCMV antiviral: -28; MARV entry inh: inconclusive; HCV inhibitor: 14µM*; FMDV antiviral: 32µM*

Results for COc1cc2c(cc1OC)CN(C(=O)c1cc(S(=O)(=O)N3CCOCC3)c(Cl)cc1Cl)CC2 ?
Lassa entry inh: -22%[46.1 µM]; MARV entry inh: -10%[46.1 µM]; HCV inhibitor: 25µM*; FMDV antiviral: inconclusive

What do the screens show for `NNC(=O)/C(=N/Nc1ccccc1)S(=O)(=O)c1ccc(Cl)cc1`?
Lassa entry inh: 16µM*; HCMV antiviral: -26; MARV entry inh: inconclusive; HCV inhibitor: 10µM*; FMDV antiviral: -22%

Results for CCC(=O)N1CCN(c2nc(-c3ccc(Cl)cc3)cs2)CC1 ?
Lassa entry inh: 13%; HCMV antiviral: inconclusive; MARV entry inh: 6%; HCV inhibitor: inconclusive; FMDV antiviral: -13%

What do the screens show for `COc1ccc(C2C(C#N)=C(C)NC3=C2S(=O)(=O)c2ccccc23)cc1` (stereo not drawn)?
Lassa entry inh: -20%; HCMV antiviral: -108*; MARV entry inh: -22%; HCV inhibitor: 13%; FMDV antiviral: -14%

How did Cc1cccc2c1-c1sc(C(=O)NCCCN3CCN(c4cccc(Cl)c4)CC3)cc1CO2 do in these assays?
Lassa entry inh: inconclusive; HCMV antiviral: -75*; MARV entry inh: inconclusive; FMDV antiviral: -32%

Results for Cc1c([N+](=O)[O-])cnc(Sc2ccccc2)c1[N+](=O)[O-] ?
HCMV antiviral: -99*; HCV inhibitor: inconclusive; FMDV antiviral: 22µM*

Results for c1ccc(Nc2nc3ccccc3n3nnnc23)cc1 ?
HCMV antiviral: 51; HCV inhibitor: -9%; FMDV antiviral: 40%

How did Nc1nc(Cl)nc(N(c2ccccc2)c2ccccc2)n1 do in these assays?
Lassa entry inh: 26%; HCMV antiviral: 21; MARV entry inh: 3%; HCV inhibitor: -9%; FMDV antiviral: -28%

How did O=C(NCC(c1ccco1)N1CCCC1)c1sc2ccccc2c1Cl (stereo not drawn) do in these assays?
HCMV antiviral: 0; HCV inhibitor: inconclusive; FMDV antiviral: -16%

What do the screens show for `COc1cc(OC)cc(C(=O)NCCCCCCNC(=O)c2cc(OC)cc(OC)c2)c1`?
Lassa entry inh: 17%; HCMV antiviral: 15; MARV entry inh: inconclusive; HCV inhibitor: 7.1µM*; FMDV antiviral: -26%

Results for Cc1ccc(Cn2c(C)c3cnn(CC(=O)N4CCN(c5ccc(F)cc5)CC4)c(=O)c3c2C)cc1 ?
Lassa entry inh: inconclusive; HCMV antiviral: inconclusive; MARV entry inh: 5%[46.1 µM]; FMDV antiviral: inconclusive

What do the screens show for `COc1ccc(NC(=S)Nc2ccccn2)c(OC)c1`?
Lassa entry inh: inconclusive; HCMV antiviral: -7; MARV entry inh: 0%; HCV inhibitor: 11µM*; FMDV antiviral: 68%

What do the screens show for `Cc1ccc(-n2c(-c3ccccc3)c[n+]3c2CCc2ccccc2-3)c(C)c1`?
Lassa entry inh: 1µM*; HCMV antiviral: -97*; MARV entry inh: inconclusive; HCV inhibitor: inconclusive; FMDV antiviral: 2.8µM*

What do the screens show for `COc1ccccc1OCC(=O)/C=C1/N(C)c2ccccc2C1(C)C`?
Lassa entry inh: -24%; HCMV antiviral: 21; MARV entry inh: 19%[46.1 µM]; HCV inhibitor: 10µM*; FMDV antiviral: inconclusive

What do the screens show for `CC(=O)NC(CC(C)C)C(=O)NC(Cc1ccccc1)C(N)=O` (stereo not drawn)?
Lassa entry inh: 1%; MARV entry inh: inconclusive; HCV inhibitor: 18%; FMDV antiviral: 32%

Results for CCCc1c(CC)c(=N)c2ccccc2n1C ?
Lassa entry inh: -18%[14.3 µM]; HCMV antiviral: -87*; MARV entry inh: -12%; HCV inhibitor: -4%; FMDV antiviral: inconclusive

What do the screens show for `CCSC1=C(C#N)C(c2cccs2)C(C(=O)OC)=C(C)N1` (stereo not drawn)?
Lassa entry inh: inconclusive; HCMV antiviral: 41; MARV entry inh: 26%; HCV inhibitor: -15%; FMDV antiviral: -24%

What do the screens show for `COc1cc2c(cc1OC)C1(Nc3c-2c(C)nn3-c2ccccc2)C(=O)Nc2ccccc21` (stereo not drawn)?
Lassa entry inh: inconclusive; HCMV antiviral: -21; MARV entry inh: -4%; HCV inhibitor: -27%; FMDV antiviral: -20%

Results for Cc1sc2nc(SCC(=O)NCc3ccco3)n(C)c(=O)c2c1C ?
Lassa entry inh: 9%; HCMV antiviral: inconclusive; MARV entry inh: -16%; HCV inhibitor: inconclusive; FMDV antiviral: inconclusive

How did COc1ccc(C(=O)N2CCN(c3ncnc4c(-c5ccccc5)nsc34)CC2)cc1 do in these assays?
Lassa entry inh: -2%; HCMV antiviral: -6; MARV entry inh: -11%; HCV inhibitor: -6%; FMDV antiviral: inconclusive

How did Cc1cc(C(C)(C)C)cc(CN2CCN(S(=O)(=O)c3cccs3)CC2)c1O do in these assays?
HCMV antiviral: -77*; FMDV antiviral: inconclusive

Results for CCN(C(=O)CSc1nc2ccccc2n1CC(=O)NCc1ccc(OC)cc1)c1ccccc1 ?
Lassa entry inh: inconclusive; HCMV antiviral: -19; FMDV antiviral: 12%

Results for N#Cc1cc(C(=O)c2ccccc2OCC(=O)Nc2ccccc2Cl)cn(C2CCCCC2)c1=O ?
Lassa entry inh: inconclusive; HCMV antiviral: -25; MARV entry inh: inconclusive; HCV inhibitor: inconclusive; FMDV antiviral: 0%

Results for CCCCN1CCN=C1N(C)C ?
HCMV antiviral: -14; HCV inhibitor: 22%; FMDV antiviral: -2%

What do the screens show for `COc1ccc(S(=O)(=O)Nc2ccc(O)c3ccccc23)cc1`?
Lassa entry inh: inconclusive; HCMV antiviral: -104*; MARV entry inh: 0%; HCV inhibitor: inconclusive; FMDV antiviral: -17%

How did CN(c1ncnc(N)c1[N+](=O)[O-])C1CCS(=O)(=O)C1 (stereo not drawn) do in these assays?
Lassa entry inh: 17%; HCMV antiviral: -74*; MARV entry inh: 3%; HCV inhibitor: -25%; FMDV antiviral: -10%

What do the screens show for `COc1ccc(Cl)cc1NC(=O)CN(C)C(=O)c1n[nH]c2ccccc12`?
Lassa entry inh: 2%; HCMV antiviral: -8; MARV entry inh: inconclusive; HCV inhibitor: inconclusive; FMDV antiviral: inconclusive

Results for CCOC(=O)C1CCCN(C(=O)c2cnn(-c3ncc4c(n3)-c3ccccc3CCC4)c2C2CC2)C1 (stereo not drawn) ?
FMDV antiviral: 44%

What do the screens show for `O=C(COc1ccc(-c2nnco2)cc1)Nc1ccc(C(F)(F)F)cc1`?
Lassa entry inh: 13%; HCMV antiviral: -75*; MARV entry inh: inconclusive; HCV inhibitor: inconclusive; FMDV antiviral: -23%
